Assay results reported in PubChem BioAssay (Tox21).
Records with an inconclusive call do not appear. A number with no mark means an inactive call. The source made the active and inactive calls. Calls come from the whole dose curve; as a rule, active = well fitted inhibition curve with a large enough effect in the repeat runs; inconclusive = weak or mixed curves; inactive = no such curve, though single readings can be large or run the other way.

Each compound was assayed against Cytochrome P450 2C9 (Homo sapiens) (UniProt P11712) (assay: Cytochrome P450 Family 2 Subfamily C Member 9 (CYP2C9) small molecule antagonists: luciferase reporter qHTS assay (AID 1671198; note: nearly all actives have a fitted effect of over 50% in size)). Details: P450-Glo CYP2C9 enzyme assay, luciferin luminescence; series mostly up to 115 µM; activity change, negative = inhibition: at the top concentration.
Procedure, shortened: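 CYP2C9 activity was measured with a P450-Glo proluciferin substrate. Enzyme–substrate mix was held with compound for 10 min at room temperature, then NADPH regeneration solution was added for 1 h at 37C. Luciferin product was read as luminescence.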
% is set by controls: 0 for no effect and ±100 for the full control effect; potency is the fitted concentration of half-maximal effect.

Sequence of Cytochrome P450 2C9 (Homo sapiens) (P11712 whole entry, looked up): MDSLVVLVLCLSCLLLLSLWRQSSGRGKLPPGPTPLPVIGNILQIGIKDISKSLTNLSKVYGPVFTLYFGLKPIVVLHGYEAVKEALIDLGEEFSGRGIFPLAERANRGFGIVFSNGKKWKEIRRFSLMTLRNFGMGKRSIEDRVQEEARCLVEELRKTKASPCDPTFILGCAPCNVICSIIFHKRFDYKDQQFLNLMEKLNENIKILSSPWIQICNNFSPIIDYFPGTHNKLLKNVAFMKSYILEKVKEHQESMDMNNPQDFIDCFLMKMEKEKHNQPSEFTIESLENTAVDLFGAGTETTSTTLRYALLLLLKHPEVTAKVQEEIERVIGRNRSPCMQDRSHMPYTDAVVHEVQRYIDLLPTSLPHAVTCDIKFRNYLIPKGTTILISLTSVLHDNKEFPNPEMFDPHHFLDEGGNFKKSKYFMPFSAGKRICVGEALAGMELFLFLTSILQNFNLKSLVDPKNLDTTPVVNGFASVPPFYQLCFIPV

Row | Compound | Potency | activity change, negative = inhibition
1 | CC(C)=CCC/C(C)=C/CC/C(C)=C/CO | 17.8 µM (active) | –
2 | C=CC(=O)OCCOCCOCCOCCOC(=O)C=C | inactive | –
3 | Cc1cccc(C)c1NC(=O)CN(CC(=O)O)CC(=O)O | – | -2.94% [at 53 µM]
4 | O=C(NCC1CN(c2ccc(N3CCOCC3=O)cc2)C(=O)O1)c1ccc(Cl)s1 (stereo not drawn) | 9.77 µM (active) | –
5 | O=CC1CC=CCC1 (stereo not drawn) | – | -15.3%
6 | CC[N+]1(CC)CCC(=C(c2ccccc2)c2ccccc2)C1C (stereo not drawn) | – | 2.18% [at 53 µM]
7 | CCOC(=O)c1cccnc1 | – | -0.72% [at 53 µM]
8 | COc1ccc(S(=O)(=O)N2C(=O)[C@@](c3ccccc3OC)(N3C[C@H](O)C[C@H]3C(=O)N(C)C)c3cc(Cl)ccc32)c(OC)c1 | 39.9 µM (active) | –
9 | CCCCCC[C@@H](O)C/C=C\CCCCCCCC(=O)OC | 12.7 µM (active) | –
10 | CCCCCCCN | – | -0.421%
11 | NCc1ccccc1Sc1ccccc1CO | 9.77 µM (active) | –
12 | CCCCCCCCCOS(=O)(=O)O | 22.4 µM (active) | –
13 | CCCCOC(=O)CCCCCCCC(=O)OCCCC | 44.8 µM (active) | –
14 | O=C(O)CC(=O)C(=O)O | – | -14.9%
15 | O=C(O)c1ccco1 | – | -17%
16 | O=C1C(O)=C(O)C(=O)C(O)=C1O | – | 3.6% [at 53 µM]
17 | OCCNCc1ccccc1 | – | -33.6%
18 | ClCCOCCOCCCl | – | -0.711%
19 | Nc1ccccc1S(=O)(=O)c1ccccc1 | – | 64.3%
20 | CC1=CC[C@H](C(C)C)C=C1 | 39.9 µM (active) | –
21 | COC(=O)c1ccc(I)cc1S(=O)(=O)NC(=O)Nc1nc(C)nc(OC)n1 | 34.1 µM (active) | –
22 | COS(=O)(=O)C(F)(F)F | – | -15%
23 | CCOCC(O)COc1ccc(NC(=O)CC[S+](C)C)cc1 (stereo not drawn) | – | -6.99% [at 53 µM]
